# Test results taken from PubChem BioAssay (NCI).
# About 83,000 compounds went through this panel and 20% of them were active in at least one assay; those are over-represented in the sample as a whole.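 Values shown are percent growth following 48 h exposure of cells in 96-well plates to a single concentration of compound; below 10 was considered active.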 Values without a mark were called inactive. Activity calls are given as the source filed them.
# What was measured:
# Assay in all cases: NCI-60 one-dose screen, 48 h (100 = growth as untreated, 0 = no growth, -100 = all killed)
# NCI-H23 lung = details: 10 µM unless noted
# NCI-H226 lung = details: 10 µM unless noted
# NCI-H322M lung = details: 10 µM unless noted
# HOP-62 NSCLC = details: 10 µM unless noted
# NCI-H460 lung = details: 10 µM unless noted
# HOP-92 NSCLC = details: 10 µM unless noted
# NCI-H522 lung = details: 10 µM unless noted
# A549/ATCC NSCLC = details: 10 µM unless noted
# 786-0 renal = details: 10 µM unless noted
# COLO 205 colon = details: 10 µM unless noted
# DU-145 prostate = details: 10 µM unless noted
# K-562 leukemia = details: 10 µM unless noted
# MDA-MB-231 breast = details: 10 µM unless noted
# RXF 393 renal = details: 10 µM unless noted
# SF-268 CNS = details: 10 µM unless noted
# SF-295 CNS = details: 10 µM unless noted
# SF-539 CNS = details: 10 µM unless noted
# UACC-257 melanoma = details: 10 µM
# M14 melanoma = details: 10 µM unless noted
# MALME-3M melanoma = details: 10 µM unless noted
Structure (SMILES),growth (NCI-H23 lung) [%],growth (NCI-H226 lung) [%],growth (NCI-H322M lung) [%],growth (HOP-62 NSCLC),growth (NCI-H460 lung),growth (HOP-92 NSCLC),growth (NCI-H522 lung),growth (A549/ATCC NSCLC) [%],growth (786-0 renal),growth (COLO 205 colon) [%],growth (DU-145 prostate),growth (K-562 leukemia),growth (MDA-MB-231 breast),growth (RXF 393 renal),growth (SF-268 CNS),growth (SF-295 CNS),growth (SF-539 CNS),growth (UACC-257 melanoma) [%],growth (M14 melanoma) [%],growth (MALME-3M melanoma)
CCC(=O)Oc1cc(/C=C/C(=O)O[C@H]2C[C@H]3CN4CCc5c([nH]c6cc(OC)ccc56)[C@@H]4C[C@@H]3[C@@H](C(=O)OC)[C@@H]2OC)ccc1OC,86.7,67,122,89%,93.5%,-1.22% (active),84%,80.5,70.3%,69.5,82.9%,39.7%,49.7%,57.9%,74.8%,106%,84.6%,74.9,82.5,
O=S(=O)(NCCNc1nccc(-c2c(-c3ccccc3)nc3sccn23)n1)c1ccc(O)cc1,50.3,46,58.2,58.9%,21.4%,61.3%,65.4%,32.2,64.1%,28.5,46%,35.9%,50%,45.9%,46.5%,47.3%,59.2%,82.4,35.7,
COC(=O)C(CC(=O)c1ccc(-c2ccccc2)cc1)c1ccccc1 (stereo not drawn),76.6,63.3,96.8,75.1%,90%,68.3%,-0.151% (active),76.6,28.7%,36.7,72.7%,20.6%,66.3%,56.5%,88.7%,58.6%,34.7%,66.7,42.6,
COc1cc(/C=C2\CCCC3=C2N=C2SC(C)=NN2C3c2cc(OC)c(OC)c(OC)c2)cc(OC)c1OC (stereo not drawn),23.2,27.7,28.5,-0.72% (active),-13.9% (active),91.9%,81%,39.9,34.5%,19.2,4.69% (active),6.05% (active),-39.6% (active),24.2%,9.86% (active),5.96% (active),-21.6% (active),49.3,10.6,
Cc1ccc(C(=O)c2sc3nc4c(cc3c2N)CCCC4)c(C)c1,35.1,60.1,29.5,39.6%,14%,27.4%,-0.883% (active),19.2,35.2%,,6.18% (active),11.9%,21.3%,-16% (active),44.1%,-4.3% (active),-25% (active),57.6,30.6,27%
O=S(=O)(NCCCNc1cc(-c2cn(-c3ccccc3)nc2-c2cccc(O)c2)ccn1)c1cccc2ccccc12,44.9,38.7,44.3,47.3%,18%,11.8%,44.5%,35.8,-9.71% (active),,49.7%,1.39% (active),4.29% (active),32.1%,39.9%,-19.9% (active),33.3%,,28.2,-1.89% (active)
CCCC1OC(c2ccc(C(C)C)cc2)OCC1CC (stereo not drawn),98.8,100,98,74%,123%,101%,87.2%,75.8,,99.6,110%,102%,107%,115%,103%,104%,96.3%,,101,106%
CC(Br)C(Br)c1cc2c(cc1Br)OCO2 (stereo not drawn),96.4,99.3,87.5,68%,126%,106%,87.2%,72.4,,90.2,108%,112%,110%,104%,99.6%,98.5%,91.1%,,94.3,100%
COC1=CC(c2ccc[nH]2)=N/C1=C\c1[nH]c(C)c(CCCn2cc(CCCCCCCCC[C@@H]3Cc4cc(O)ccc4C4CC[C@]5(C)[C@@H](O)CC[C@H]5C43)nn2)c1C (stereo partly drawn),49.9,68.2,44.6,60.3%,37.3%,25.8%,24.5%,48.3,63.9%,,33.3%,28%,-12.8% (active),28.1%,58.2%,65.2%,59.1%,98.5,74,137%
